About 7,900 targets were measured; listed, in parts, are those with a hit and a random draw of the rest. About 0.6% of all pairs of compound and target were hits.
Columns and labels:
Test in all cases: log2 fold change, soluble protein after heating vs DMSO (PISA); higher = thermal stabilisation; K562 cells, 10 uM, 30 min; active = over 0.2 and 3.5 SD of the protein, either way, in both replicates (recomputed)
saracatinib = compound: CN1CCN(CCOc2cc(OC3CCOCC3)c3c(Nc4c(Cl)ccc5c4OCO5)ncnc3c2)CC1 [saracatinib]
Procedure, shortened: (§1)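 Soluble protein was defined as the supernatant after 21,000xg for 90 min. It came from K562 cells at 2×10^6 cells/mL given 10 μM compound for 30 min, heated in aliquots for 3 min across 48°C-58°C, pooled, and extracted in PBS with 0.5% NP-40 at 4°C, and was quantified by TMTpro 16plex LC-MS/MS with equalised channel sums. Thermal stability against control samples, from duplicates, is reported as log2 fold change.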

sotrastaurin = compound: CN1CCN(c2nc(C3=C(c4c[nH]c5ccccc45)C(=O)NC3=O)c3ccccc3n2)CC1 [sotrastaurin]
Procedure, shortened: as §1

alvocidib = compound: CN1CC[C@H](c2c(O)cc(O)c3c(=O)cc(-c4ccccc4Cl)oc23)[C@H](O)C1 [alvocidib]
Procedure, shortened: as §1

Tubastatin A = compound: CN1CCc2c(c3ccccc3n2Cc2ccc(C(=O)NO)cc2)C1 [Tubastatin A]
Procedure, shortened: as §1

[1] = compound: CNC(=O)C1=CC=CC=C1NC2=NC(=NC=C2Cl)NC3=C(C=C(C=C3)N4CCOCC4)OC
Procedure, shortened: as §1

defactinib = compound: CNC(=O)c1ccc(Nc2ncc(C(F)(F)F)c(NCc3nccnc3N(C)S(C)(=O)=O)n2)cc1 [defactinib]
Procedure, shortened: as §1

rucaparib = compound: CNCc1ccc(-c2[nH]c3cc(F)cc4c3c2CCNC4=O)cc1 [rucaparib]
Procedure, shortened: as §1

[2] = compound: CNc1nc(-c2ccc3c(N)n[nH]c3c2)cc(N2C[C@@H](C(=O)NC3CCCCC3)CC[C@H]2C)n1
Procedure, shortened: as §1

encorafenib = compound: COC(=O)N[C@@H](C)CNc1nccc(-c2cn(C(C)C)nc2-c2cc(Cl)cc(NS(C)(=O)=O)c2F)n1 [encorafenib]
Procedure, shortened: as §1

[3] = compound: COC(=O)[C@H](CCSC)NC(=O)C1=C(C=C(C=C1)NC[C@H](CS)N)C2=CC=CC=C2
Procedure, shortened: as §1

Measured: log2 fold change

TXN2 (UniProt Q99757)
inactive: saracatinib 0.004 | sotrastaurin 0.04 | alvocidib -0.058 | Tubastatin A 0.004 | [1] 0.17 | defactinib 0.031 | rucaparib -0.003 | [2] -0.034 | encorafenib 0.001 | [3] 0.068

TRAPPC13 isoform 5 (UniProt A5PLN9)
Sequence of UniProt A5PLN9 (A5PLN9 whole entry, looked up): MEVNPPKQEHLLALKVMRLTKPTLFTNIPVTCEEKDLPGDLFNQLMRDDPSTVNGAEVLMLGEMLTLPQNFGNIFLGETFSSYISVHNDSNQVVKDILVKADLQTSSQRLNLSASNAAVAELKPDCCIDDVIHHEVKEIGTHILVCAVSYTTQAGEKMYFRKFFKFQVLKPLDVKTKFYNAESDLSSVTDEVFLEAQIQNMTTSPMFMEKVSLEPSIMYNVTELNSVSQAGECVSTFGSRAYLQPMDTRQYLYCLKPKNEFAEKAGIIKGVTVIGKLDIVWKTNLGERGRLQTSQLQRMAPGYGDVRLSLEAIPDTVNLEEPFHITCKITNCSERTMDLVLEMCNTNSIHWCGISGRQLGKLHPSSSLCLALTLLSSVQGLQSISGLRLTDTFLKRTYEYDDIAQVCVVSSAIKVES
inactive: saracatinib 0.045 | sotrastaurin -0.061 | alvocidib -0.029 | Tubastatin A 0.026 | [1] 0.04 | defactinib -0.051 | rucaparib 0.072 | [2] -0.045 | encorafenib 0.217 | [3] -0.099

VPS33B (UniProt Q9H267)
Sequence of UniProt Q9H267 (Q9H267 whole entry, looked up): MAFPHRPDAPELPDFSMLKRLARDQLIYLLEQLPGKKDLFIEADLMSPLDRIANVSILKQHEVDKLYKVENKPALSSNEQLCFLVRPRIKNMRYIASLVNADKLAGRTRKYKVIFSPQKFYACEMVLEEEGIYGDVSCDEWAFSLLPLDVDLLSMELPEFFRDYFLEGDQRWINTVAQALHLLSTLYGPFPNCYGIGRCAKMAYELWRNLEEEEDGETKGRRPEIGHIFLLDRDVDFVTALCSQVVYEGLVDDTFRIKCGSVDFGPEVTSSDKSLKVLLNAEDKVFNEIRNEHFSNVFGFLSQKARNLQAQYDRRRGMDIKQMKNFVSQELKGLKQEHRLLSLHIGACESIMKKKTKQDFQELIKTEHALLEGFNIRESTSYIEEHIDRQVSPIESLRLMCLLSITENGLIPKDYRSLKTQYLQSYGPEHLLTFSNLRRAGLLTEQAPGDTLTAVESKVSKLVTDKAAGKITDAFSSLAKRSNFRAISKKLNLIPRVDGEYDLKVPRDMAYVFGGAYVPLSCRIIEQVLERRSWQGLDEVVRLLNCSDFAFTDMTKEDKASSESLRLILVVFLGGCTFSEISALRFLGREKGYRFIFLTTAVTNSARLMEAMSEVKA
inactive: saracatinib -0.088 | sotrastaurin -0.117 | alvocidib -0.008 | Tubastatin A 0.039 | [1] -0.071 | defactinib -0.078 | rucaparib 0.196 | [2] 0.052 | encorafenib 0.111 | [3] -0.058

VPS28 (UniProt Q9UK41)
inactive: saracatinib -0.101 | sotrastaurin -0.078 | alvocidib -0.135 | Tubastatin A 0.072 | [1] 0.043 | defactinib -0.172 | rucaparib -0.044 | [2] -0.046 | encorafenib 0.082 | [3] -0.033

WASHC5 (UniProt Q12768)
inactive: saracatinib 0.007 | sotrastaurin -0.02 | alvocidib -0.042 | Tubastatin A 0.047 | [1] 0.062 | defactinib -0.032 | rucaparib 0.045 | [2] -0.009 | encorafenib 0.033 | [3] -0.033

WDR4 (UniProt P57081)
inactive: saracatinib 0.008 | sotrastaurin 0.071 | alvocidib -0.068 | Tubastatin A 0.018 | [1] -0.022 | defactinib -0.027 | rucaparib -0.079 | [2] 0.024 | encorafenib 0.041 | [3] -0.033

VTI1A (UniProt Q96AJ9)
inactive: saracatinib 0.101 | sotrastaurin 0.027 | alvocidib -0.002 | Tubastatin A -0.028 | [1] 0.095 | defactinib -0.03 | rucaparib -0.058 | [2] -0.042 | encorafenib -0.001 | [3] 0.07

VPS39 (UniProt Q96JC1)
inactive: saracatinib 0 | sotrastaurin -0.097 | alvocidib -0.035 | Tubastatin A 0.033 | [1] -0.015 | defactinib -0.068 | rucaparib 0.039 | [2] 0.005 | encorafenib -0.006 | [3] -0.03

UCHL5 (UniProt Q9Y5K5)
inactive: saracatinib -0.044 | sotrastaurin -0.057 | alvocidib -0.097 | Tubastatin A 0.148 | [1] 0.013 | defactinib -0.107 | rucaparib 0.074 | [2] -0.001 | encorafenib 0.091 | [3] -0.028

UXT isoform 2 (UniProt Q9UBK9)
Sequence of UniProt Q9UBK9 (Q9UBK9 whole entry, looked up): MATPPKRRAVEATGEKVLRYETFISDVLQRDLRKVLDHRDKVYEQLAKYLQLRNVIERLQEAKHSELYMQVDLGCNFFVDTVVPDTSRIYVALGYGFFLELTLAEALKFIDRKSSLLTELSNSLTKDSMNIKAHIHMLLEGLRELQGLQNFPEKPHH
inactive: saracatinib 0.031 | sotrastaurin -0.056 | alvocidib -0.01 | Tubastatin A 0.077 | [1] -0.191 | defactinib 0 | rucaparib 0.049 | [2] -0.027 | encorafenib -0.018 | [3] -0.078

TUT4 (UniProt Q5TAX3)
inactive: saracatinib -0.089 | sotrastaurin 0.003 | alvocidib 0.112 | Tubastatin A 0.073 | [1] -0.075 | defactinib -0.095 | rucaparib -0.001 | [2] -0.008 | encorafenib -0.144 | [3] 0.082

TRIM28 (UniProt Q13263)
Sequence of UniProt Q13263 (Q13263 whole entry, looked up): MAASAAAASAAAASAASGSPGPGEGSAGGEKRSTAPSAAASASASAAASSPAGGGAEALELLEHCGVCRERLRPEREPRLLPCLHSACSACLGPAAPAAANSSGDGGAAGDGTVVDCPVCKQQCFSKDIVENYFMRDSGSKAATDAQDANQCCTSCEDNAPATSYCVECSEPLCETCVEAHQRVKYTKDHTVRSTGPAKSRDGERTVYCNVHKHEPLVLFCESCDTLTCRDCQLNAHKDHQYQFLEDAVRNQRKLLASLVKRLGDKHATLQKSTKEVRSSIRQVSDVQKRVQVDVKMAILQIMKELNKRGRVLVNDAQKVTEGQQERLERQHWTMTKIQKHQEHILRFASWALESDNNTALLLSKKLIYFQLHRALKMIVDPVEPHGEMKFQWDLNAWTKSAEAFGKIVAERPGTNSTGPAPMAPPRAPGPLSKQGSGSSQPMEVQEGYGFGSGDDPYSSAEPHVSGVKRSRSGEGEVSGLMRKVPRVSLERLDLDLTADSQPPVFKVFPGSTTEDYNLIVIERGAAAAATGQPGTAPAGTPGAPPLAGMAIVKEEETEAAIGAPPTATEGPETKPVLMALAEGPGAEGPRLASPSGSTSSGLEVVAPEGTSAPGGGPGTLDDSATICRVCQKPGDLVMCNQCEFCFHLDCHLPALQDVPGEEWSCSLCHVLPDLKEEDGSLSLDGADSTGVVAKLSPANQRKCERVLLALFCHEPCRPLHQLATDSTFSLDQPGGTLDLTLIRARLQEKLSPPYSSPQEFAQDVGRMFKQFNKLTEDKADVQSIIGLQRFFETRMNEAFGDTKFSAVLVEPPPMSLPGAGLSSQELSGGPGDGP
inactive: saracatinib 0.008 | sotrastaurin -0.064 | alvocidib -0.128 | Tubastatin A 0.048 | [1] 0.054 | defactinib -0.121 | rucaparib -0.075 | [2] -0.019 | encorafenib 0.047 | [3] -0.032

TXNRD1 (UniProt Q16881)
inactive: saracatinib -0.012 | sotrastaurin 0.058 | alvocidib -0.05 | Tubastatin A -0.001 | [1] 0.022 | defactinib -0.015 | rucaparib -0.113 | [2] 0.032 | encorafenib -0.033 | [3] -0.001

TRMT61A (UniProt Q96FX7)
inactive: saracatinib -0.018 | sotrastaurin -0.002 | alvocidib 0.134 | Tubastatin A 0.08 | [1] -0.038 | defactinib 0.138 | rucaparib 0.286 | [2] 0.02 | encorafenib -0.03 | [3] 0.039

TTI2 (UniProt Q6NXR4)
inactive: saracatinib -0.028 | sotrastaurin -0.187 | alvocidib 0.027 | Tubastatin A -0.02 | [1] 0.051 | defactinib -0.073 | rucaparib 0.119 | [2] -0.036 | encorafenib 0.037 | [3] -0.038

TNNC2 (UniProt P02585)
inactive: saracatinib 0.007 | sotrastaurin 0.095 | alvocidib -0.009 | Tubastatin A -0.139 | [1] -0.035 | defactinib 0.012 | rucaparib -0.025 | [2] -0.056 | encorafenib -0.049 | [3] 0.037

WRB (UniProt O00258)
Sequence of UniProt O00258 (O00258 whole entry, looked up): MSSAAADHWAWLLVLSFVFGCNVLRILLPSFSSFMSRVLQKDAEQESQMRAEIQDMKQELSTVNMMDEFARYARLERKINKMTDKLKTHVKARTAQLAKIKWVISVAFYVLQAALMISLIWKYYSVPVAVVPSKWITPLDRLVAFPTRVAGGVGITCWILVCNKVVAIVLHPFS
inactive: saracatinib -0.007 | sotrastaurin 0.075 | alvocidib 0.034 | Tubastatin A -0.051 | [1] -0.048 | defactinib 0.073 | rucaparib -0.003 | [2] -0.014 | encorafenib -0.057 | [3] 0.023

TMEM192 (UniProt Q8IY95)
inactive: saracatinib 0.092 | sotrastaurin -0.028 | alvocidib 0.001 | Tubastatin A 0.035 | [1] 0.015 | defactinib -0.016 | rucaparib -0.01 | [2] -0.033 | encorafenib -0.02 | [3] 0.036

USP34 (UniProt Q70CQ2)
inactive: saracatinib 0.006 | sotrastaurin -0.102 | alvocidib -0.274 | Tubastatin A 0.069 | [1] -0.049 | defactinib -0.164 | rucaparib -0.055 | [2] -0.015 | encorafenib 0.08 | [3] 0.002

UGGT1 (UniProt Q9NYU2)
Sequence of UniProt Q9NYU2 (Q9NYU2 whole entry, looked up): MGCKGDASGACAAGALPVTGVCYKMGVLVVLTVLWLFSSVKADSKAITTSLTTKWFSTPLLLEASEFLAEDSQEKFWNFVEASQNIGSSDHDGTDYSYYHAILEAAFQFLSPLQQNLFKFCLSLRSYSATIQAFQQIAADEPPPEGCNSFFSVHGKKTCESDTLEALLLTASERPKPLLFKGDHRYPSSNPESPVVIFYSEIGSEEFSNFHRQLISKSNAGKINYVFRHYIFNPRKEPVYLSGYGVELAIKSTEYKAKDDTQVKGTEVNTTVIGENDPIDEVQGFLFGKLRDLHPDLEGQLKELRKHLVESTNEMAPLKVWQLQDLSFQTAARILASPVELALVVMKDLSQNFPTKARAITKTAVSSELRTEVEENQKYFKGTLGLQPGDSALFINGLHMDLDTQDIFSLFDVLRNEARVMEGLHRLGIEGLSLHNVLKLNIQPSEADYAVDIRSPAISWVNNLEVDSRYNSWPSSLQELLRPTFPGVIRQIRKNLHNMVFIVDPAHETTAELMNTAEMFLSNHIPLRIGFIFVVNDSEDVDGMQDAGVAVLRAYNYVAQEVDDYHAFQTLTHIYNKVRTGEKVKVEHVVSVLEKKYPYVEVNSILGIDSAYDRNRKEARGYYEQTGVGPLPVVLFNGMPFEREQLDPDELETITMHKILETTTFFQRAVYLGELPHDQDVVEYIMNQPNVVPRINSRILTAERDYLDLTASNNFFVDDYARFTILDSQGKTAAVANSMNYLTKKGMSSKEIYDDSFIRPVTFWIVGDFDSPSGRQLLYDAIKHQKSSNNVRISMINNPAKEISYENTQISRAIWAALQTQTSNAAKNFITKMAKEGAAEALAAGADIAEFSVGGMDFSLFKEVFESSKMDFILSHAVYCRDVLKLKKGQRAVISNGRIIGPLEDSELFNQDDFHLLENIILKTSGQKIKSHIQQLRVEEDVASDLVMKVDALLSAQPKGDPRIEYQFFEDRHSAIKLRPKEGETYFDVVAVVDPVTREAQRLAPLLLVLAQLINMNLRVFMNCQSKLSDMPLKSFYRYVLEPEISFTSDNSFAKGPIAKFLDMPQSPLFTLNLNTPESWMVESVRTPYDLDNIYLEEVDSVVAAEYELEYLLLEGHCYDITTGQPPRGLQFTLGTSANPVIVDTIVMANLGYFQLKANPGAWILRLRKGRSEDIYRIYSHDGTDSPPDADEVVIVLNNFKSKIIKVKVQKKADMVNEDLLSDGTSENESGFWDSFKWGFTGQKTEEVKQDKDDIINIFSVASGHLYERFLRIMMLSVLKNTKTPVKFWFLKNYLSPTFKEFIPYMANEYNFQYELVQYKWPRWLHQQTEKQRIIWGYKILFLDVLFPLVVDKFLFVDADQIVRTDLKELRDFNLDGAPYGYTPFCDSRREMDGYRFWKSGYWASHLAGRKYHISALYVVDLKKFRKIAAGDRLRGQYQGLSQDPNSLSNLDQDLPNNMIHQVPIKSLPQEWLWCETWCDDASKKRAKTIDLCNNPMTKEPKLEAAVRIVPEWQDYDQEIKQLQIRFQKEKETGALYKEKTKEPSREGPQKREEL
inactive: saracatinib -0.006 | sotrastaurin -0.034 | alvocidib -0.037 | Tubastatin A 0.022 | [1] -0.005 | defactinib 0.019 | rucaparib 0.009 | [2] -0.033 | encorafenib 0.017 | [3] -0.002

VPS72 isoform 2 (UniProt Q15906)
inactive: saracatinib -0.094 | sotrastaurin 0.004 | alvocidib 0.042 | Tubastatin A -0.011 | [1] -0.021 | defactinib -0.016 | rucaparib 0.28 | [2] -0.082 | encorafenib -0.053 | [3] -0.019

USO1 isoform 2 (UniProt O60763)
Sequence of UniProt O60763 (O60763 whole entry, looked up): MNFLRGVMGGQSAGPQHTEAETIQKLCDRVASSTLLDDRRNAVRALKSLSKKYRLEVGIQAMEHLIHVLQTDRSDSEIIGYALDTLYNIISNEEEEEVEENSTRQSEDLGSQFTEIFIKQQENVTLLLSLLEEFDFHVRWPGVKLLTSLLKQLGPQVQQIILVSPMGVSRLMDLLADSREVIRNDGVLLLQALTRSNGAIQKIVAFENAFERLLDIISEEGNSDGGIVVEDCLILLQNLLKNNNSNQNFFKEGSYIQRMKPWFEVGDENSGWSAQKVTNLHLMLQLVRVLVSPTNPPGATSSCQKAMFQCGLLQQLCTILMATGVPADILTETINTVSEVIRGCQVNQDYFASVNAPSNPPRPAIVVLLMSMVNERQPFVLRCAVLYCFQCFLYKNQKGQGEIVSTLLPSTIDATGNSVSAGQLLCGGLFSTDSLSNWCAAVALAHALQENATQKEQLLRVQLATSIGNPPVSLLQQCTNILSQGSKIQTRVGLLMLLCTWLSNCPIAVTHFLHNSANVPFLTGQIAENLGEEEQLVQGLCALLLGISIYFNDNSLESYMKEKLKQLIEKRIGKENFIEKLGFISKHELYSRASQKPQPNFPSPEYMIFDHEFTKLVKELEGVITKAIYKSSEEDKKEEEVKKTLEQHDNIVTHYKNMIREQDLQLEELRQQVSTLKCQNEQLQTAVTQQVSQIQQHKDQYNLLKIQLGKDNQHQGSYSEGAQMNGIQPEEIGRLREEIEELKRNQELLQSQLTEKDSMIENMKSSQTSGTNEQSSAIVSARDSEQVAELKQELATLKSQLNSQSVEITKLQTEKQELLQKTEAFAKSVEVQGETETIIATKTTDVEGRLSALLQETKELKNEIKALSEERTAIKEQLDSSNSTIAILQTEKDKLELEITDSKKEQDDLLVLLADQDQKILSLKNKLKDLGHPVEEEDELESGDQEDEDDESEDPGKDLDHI
inactive: saracatinib 0.076 | sotrastaurin -0.028 | alvocidib -0.012 | Tubastatin A -0.026 | [1] 0.029 | defactinib -0.034 | rucaparib -0.019 | [2] 0.03 | encorafenib 0.022 | [3] -0.003

VARS2, A0A0G2JL52
inactive: saracatinib 0.007 | sotrastaurin -0.019 | alvocidib -0.005 | Tubastatin A -0.026 | [1] -0.019 | defactinib -0.005 | rucaparib 0.02 | [2] 0.012 | encorafenib -0.004 | [3] -0.041

UBR2 (UniProt Q8IWV8)
inactive: saracatinib -0.065 | sotrastaurin -0.024 | alvocidib 0.132 | Tubastatin A 0.098 | [1] -0.014 | defactinib -0.052 | rucaparib -0.012 | [2] 0.145 | encorafenib 0.143 | [3] 0.085

WASHC2A (UniProt Q641Q2)
inactive: saracatinib 0.013 | sotrastaurin 0.001 | alvocidib 0.052 | Tubastatin A 0.016 | [1] 0.015 | defactinib 0.01 | rucaparib 0.045 | [2] -0.039 | encorafenib 0.019 | [3] 0.017

TMEM128 (UniProt Q5BJH2)
Sequence of UniProt Q5BJH2 (Q5BJH2 whole entry, looked up): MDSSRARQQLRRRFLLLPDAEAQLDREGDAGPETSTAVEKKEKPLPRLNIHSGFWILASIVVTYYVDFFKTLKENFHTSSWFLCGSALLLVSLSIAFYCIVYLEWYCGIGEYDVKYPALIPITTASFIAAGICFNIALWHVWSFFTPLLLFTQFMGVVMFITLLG
inactive: saracatinib 0.083 | sotrastaurin 0.01 | alvocidib -0.082 | Tubastatin A -0.011 | [1] -0.023 | defactinib -0.045 | rucaparib 0.019 | [2] -0.062 | encorafenib -0.006 | [3] -0.006

USP14 (UniProt P54578)
inactive: saracatinib -0.007 | sotrastaurin -0.013 | alvocidib -0.047 | Tubastatin A 0.033 | [1] 0.012 | defactinib -0.064 | rucaparib -0.025 | [2] -0.01 | encorafenib 0.044 | [3] -0.021

UHRF1BP1L (UniProt A0JNW5)
inactive: saracatinib -0.01 | sotrastaurin 0 | alvocidib -0.037 | Tubastatin A 0.031 | [1] -0.051 | defactinib -0.024 | rucaparib -0.052 | [2] 0.05 | encorafenib -0.02 | [3] -0.029

WARS2 (UniProt Q9UGM6)
inactive: saracatinib -0.037 | sotrastaurin 0.014 | alvocidib -0.08 | Tubastatin A -0.04 | [1] 0.018 | defactinib -0.065 | rucaparib 0.04 | [2] 0.006 | encorafenib -0.011 | [3] -0.057

— the supplement of paper PMC10849652
